In PubChem BioAssay (NCATS):
Records with an inconclusive call do not appear. Activity calls are given as the source filed them. Calls come from the whole dose curve; as a rule, active = well fitted cell-killing curve with a large enough effect; inconclusive = small, poorly fitted or top-dose-only effect, or effect the other way; inactive = no such curve, though single readings can be large or run the other way.

Columns and labels:
[1] = Quantitative High-Throughput drug screen in 47 multiple myeloma cell lines against the NCATS MIPE library collection: KMS28PE_JCRB cell viability assay (AID 1918983); note: nearly all actives have a fitted effect of over 35% in size
Procedure, shortened: (§1)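 MIPE 4.0 approved/investigational drugs; 500 cells/well; 48 h 37 °C humidified 5% CO2; CTG luminescence readout; DMSO = 100%, media = 0% viability.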

[2] = Quantitative High-Throughput drug screen in 47 multiple myeloma cell lines against the NCATS MIPE library collection: L363_DSMZ cell viability assay (AID 1918984); note: nearly all actives have a fitted effect of over 40% in size
Procedure, shortened: as §1

[3] = Quantitative High-Throughput drug screen in 47 multiple myeloma cell lines against the NCATS MIPE library collection: KMS34_JCRB cell viability assay (AID 1918985); note: nearly all actives have a fitted effect of over 40% in size
Procedure, shortened: as §1

[4] = Quantitative High-Throughput drug screen in 47 multiple myeloma cell lines against the NCATS MIPE library collection: OPM1_PLB cell viability assay (AID 1918989); note: nearly all actives have a fitted effect of over 40% in size
Procedure, shortened: as §1

[5] = Quantitative High-Throughput drug screen in 47 multiple myeloma cell lines against the NCATS MIPE library collection: U266_ATCC cell viability assay (AID 1919864); note: nearly all actives have a fitted effect of over 35% in size;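 for viability (% of DMSO control): 0% = media-only wells without cells and 100% = DMSO-only wells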
Procedure, shortened: as §1

[6] = Quantitative High-Throughput drug screen in 47 multiple myeloma cell lines against the NCATS MIPE library collection: XG6_PLB cell viability assay (AID 1919865); note: nearly all actives have a fitted effect of over 40% in size
Procedure, shortened: as §1

[7] = Quantitative High-Throughput drug screen in 47 multiple myeloma cell lines against the NCATS MIPE library collection: XG1_PLB cell viability assay (AID 1919866); note: nearly all actives have a fitted effect of over 35% in size
Procedure, shortened: as §1

[8] = Quantitative High-Throughput drug screen in 47 multiple myeloma cell lines against the NCATS MIPE library collection: VP6_DJ cell viability assay (AID 1919867); note: nearly all actives have a fitted effect of over 40% in size;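 for viability (% of DMSO): 100% = DMSO-only wells and 0% = wells with media alone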
Procedure, shortened: as §1

[9] = Quantitative High-Throughput drug screen in 47 multiple myeloma cell lines against the NCATS MIPE library collection: PE2_PLB cell viability assay (AID 1919869); note: nearly all actives have a fitted effect of over 35% in size
Procedure, shortened: as §1

[10] = Quantitative High-Throughput drug screen in 47 multiple myeloma cell lines against the NCATS MIPE library collection: PCM6_Riken cell viability assay (AID 1919870); note: nearly all actives have a fitted effect of over 30% in size
Procedure, shortened: as §1

[11] = Quantitative High-Throughput drug screen in 47 multiple myeloma cell lines against the NCATS MIPE library collection: OPM2_DSMZ cell viability assay (AID 1919872); note: nearly all actives have a fitted effect of over 30% in size
Procedure, shortened: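 Viability readout: CellTiter-Glo luminescence following 5 min room-temperature incubation with reagent. Prior exposure: 48 h, 37C, humidified 5% CO2, 500 cells per well.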

[12] = Quantitative High-Throughput drug screen in 47 multiple myeloma cell lines against the NCATS MIPE library collection: KMS11_JCRBsus cell viability assay (AID 1919873); note: nearly all actives have a fitted effect of over 50% in size
Procedure, shortened: as §1

[13] = Quantitative High-Throughput drug screen in 47 multiple myeloma cell lines against the NCATS MIPE library collection: KMS28BM_JCRB cell viability assay (AID 1919874); note: nearly all actives have a fitted effect of over 35% in size
Procedure, shortened: as §1

[14] = Quantitative High-Throughput drug screen in 47 multiple myeloma cell lines against the NCATS MIPE library collection: OCIMY7_PLB cell viability assay (AID 1918987); details: OCI-MY7 myeloma viability, CellTiter-Glo ATP, 48 h; viability (% of DMSO): at 45.8 µM (top of the series); note: nearly all actives have a fitted effect of over 65% in size
Procedure, shortened: as §1

[15] = Quantitative High-Throughput drug screen in 47 multiple myeloma cell lines against the NCATS MIPE library collection: OCIMY5_PLB cell viability assay (AID 1918988); note: nearly all actives have a fitted effect of over 65% in size
Procedure, shortened: as §1

[16] = Quantitative High-Throughput drug screen in 47 multiple myeloma cell lines against the NCATS MIPE library collection: SKMM1_PLB cell viability assay (AID 1919863); details: SKMM1 myeloma viability, CellTiter-Glo ATP, 48 h; viability: stronger effect = lower value; note: nearly all actives have a fitted effect of over 35% in size
Procedure, shortened: as §1

[17] = Quantitative High-Throughput drug screen in 47 multiple myeloma cell lines against the NCATS MIPE library collection: UTMC2_PLB cell viability assay (AID 1919868); details: CellTiter-Glo ATP luminescence, 48 h; viability (% of DMSO control): at 45.8 µM (top of the series); note: nearly all actives have a fitted effect of over 55% in size;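 for viability (% of DMSO control): 100% = DMSO-only wells and 0% = media-only wells without cells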
Procedure, shortened: as §1

[18] = Quantitative High-Throughput drug screen in 47 multiple myeloma cell lines against the NCATS MIPE library collection: RPMI8226_ATCC cell viability assay (AID 1919871); note: nearly all actives have a fitted effect of over 30% in size
Procedure, shortened: as §1
Potency is the fitted concentration of half-maximal effect.

O=C(c1ccc(F)cc1)N1CCC[C@H](c2nc(-c3ccc(F)cc3)no2)C1
inactive: Potency [1] | Potency [2] | Potency [3] | Potency [4] | Potency [5] | Potency [6] | Potency [7] | Potency [8] | Potency [9] | Potency [10] | Potency [11] | Potency [12] | Potency [13]

Cc1ccc(O)c(C(CCN(C(C)C)C(C)C)c2ccccc2)c1 (centres undefined)
inactive: Potency [1] | Potency [2] | Potency [14] | Potency [15] | Potency [4] | Potency [6] | Potency [7] | Potency [8] | Potency [10] | Potency [11] | Potency [12]

CC(C)Oc1ccc(C(=O)N[C@H](CNC(=O)CN(C)C)Cc2ccc(-c3cn4cccc([C@H](C)O)c4n3)cc2)cc1Cl
active: Potency [1] 0.59 µM | Potency [2] 0.0833 µM | Potency [14] 0.332 µM | Potency [15] 0.418 µM | Potency [16] 0.296 µM | Potency [5] 20.9 µM | Potency [6] 0.105 µM | Potency [7] 0.148 µM | Potency [8] 5.26 µM | Potency [10] 23.5 µM | Potency [11] 1.48 µM | Potency [12] 0.132 µM | Potency [13] 1.66 µM

O=C(NCc1ccccc1)[C@H](Cc1ccccc1)NC(=O)[C@@H]1O[C@@H]1C(=O)NCCc1ccc(O)cc1
inactive: Potency [1] | Potency [14] | viability [16] 128% | Potency [8] | Potency [11] | Potency [13]
active: Potency [2] 16.6 µM | Potency [7] 14.8 µM | Potency [9] 23.5 µM

CCOc1cc2ncc(C#N)c(Nc3ccc(OCc4ccccn4)c(Cl)c3)c2cc1NC(=O)C=CCN(C)C
active: Potency [1] 13.2 µM | Potency [2] 0.469 µM | Potency [3] 10.5 µM | Potency [14] 0.0526 µM | Potency [15] 0.833 µM | Potency [5] 13.2 µM | Potency [6] 0.0187 µM | Potency [7] 0.132 µM | Potency [8] 1.18 µM | Potency [17] 0.209 µM | Potency [9] 5.26 µM | Potency [10] 0.332 µM | Potency [12] 14.8 µM

CCCCCCCCCCCCc1ccc(S(=O)(=O)Nc2nncs2)cc1
inactive: Potency [1] | Potency [2] | Potency [3] | Potency [15] | Potency [4] | Potency [5] | Potency [6] | Potency [8] | Potency [17] | Potency [10] | Potency [11] | Potency [12] | Potency [13]
active: Potency [9] 8.33 µM

COc1ccc(Nc2cc(-c3cnc(N)nc3)nc(N3CCOCC3)n2)cn1
active: Potency [1] 0.833 µM | Potency [2] 0.526 µM | Potency [3] 2.96 µM | Potency [14] 1.05 µM | Potency [15] 11.8 µM | Potency [16] 0.235 µM | Potency [6] 3.72 µM | Potency [7] 2.35 µM | Potency [8] 5.26 µM | Potency [11] 7.43 µM | Potency [12] 0.469 µM

CNC(=O)c1ccc(Nc2cc(Nc3ccccc3S(=O)(=O)C(C)C)c3cc[nH]c3n2)nc1
active: Potency [1] 9.35 µM | Potency [2] 2.35 µM | Potency [14] 0.833 µM | Potency [15] 4.69 µM | Potency [4] 1.66 µM | Potency [16] 18.7 µM | Potency [5] 1.48 µM | Potency [6] 0.662 µM | Potency [7] 0.296 µM | Potency [8] 0.526 µM | Potency [17] 0.418 µM | Potency [9] 1.18 µM | Potency [10] 1.18 µM | Potency [11] 7.43 µM | Potency [12] 2.64 µM | Potency [13] 1.32 µM

N#CC(=C(O)c1ccc(Cl)cc1Cl)c1nc2cc(Cl)ccc2c(=O)[nH]1
inactive: Potency [1] | Potency [2] | Potency [14] | Potency [4] | Potency [5] | Potency [7] | Potency [17] | Potency [18] | Potency [11] | Potency [12] | Potency [13]
active: Potency [8] 16.6 µM

CN(CC(=O)N(Cc1ccc(C2CCCCC2)cc1)c1ccc(C(=O)O)c(O)c1)S(=O)(=O)c1c(F)c(F)c(F)c(F)c1F
active: Potency [1] 29.6 µM | Potency [2] 9.35 µM | Potency [3] 20.9 µM | Potency [14] 8.33 µM | Potency [15] 18.7 µM | Potency [5] 13.2 µM | Potency [6] 4.69 µM | Potency [7] 4.69 µM | Potency [8] 8.33 µM | viability (% of DMSO control) [17] 77% | Potency [9] 3.32 µM | Potency [18] 23.5 µM | Potency [11] 23.5 µM

Cc1cnc(Nc2ccc(N3CCN(C)CC3)cc2)nc1Nc1cccc(S(=O)(=O)NC(C)(C)C)c1
active: Potency [1] 7.43 µM | Potency [2] 3.72 µM | Potency [3] 2.35 µM | Potency [14] 0.935 µM | Potency [15] 1.48 µM | Potency [16] 3.32 µM | Potency [5] 11.8 µM | Potency [6] 0.662 µM | Potency [7] 0.469 µM | Potency [8] 0.469 µM | Potency [17] 2.35 µM | Potency [9] 1.32 µM | Potency [10] 3.72 µM | Potency [18] 4.18 µM | Potency [11] 6.62 µM | Potency [12] 1.32 µM | Potency [13] 5.26 µM

CCCCCCCCCCCCCCCC(=O)OC[C@@H](NC(=O)C(Cl)Cl)[C@H](O)c1ccc([N+](=O)[O-])cc1
inactive: Potency [1] | Potency [2] | Potency [3] | Potency [15] | Potency [4] | Potency [5] | Potency [6] | Potency [8] | Potency [9] | Potency [10] | Potency [11] | Potency [12]
